Results taken from PubChem BioAssay.
Calls of active or inactive are those of the source. Unless noted, the rule behind the calls is not given here.

Tests used:
[1] = compounds binding Alexa647 anti-His antibody – biochemical, small-molecule microarray, 635 nm fluorescence, artefact control for SMM control protein annotation, primary screen (AID 1128); details: higher = more signal;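 note: score merges feature fluorescence with signal-to-noise for each printed compound spot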
[2] = system: Human papillomavirus type 1a E7 protein (residues 1-88); assay: HPV1a E7 small-molecule binders, primary screen, biochemical, small-molecule microarray, residues 1-88, 635 nm (AID 1129); details: small-molecule microarray binding, fluorescence 635 nm; higher = more signal
[3] = molecular target: Focal adhesion kinase 1 (Homo sapiens) (UniProt Q05397); assay: PTK2 protein binding on printed compound slides – biochemical, small-molecule microarray, 635/667 nm fluorescence, BSA, DTT, primary screen (AID 1130); details: 635 nm fluorescence, higher = more signal;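 note: composite of spot emission at 667 nm and signal to noise over triplicate slides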
[4] = system: Fibrinogen (Alexa647-labelled); assay: Alexa647-fibrinogen binding to printed small molecules – biochemical, small-molecule microarray, 635/667 nm fluorescence, artefact control for SMM control-protein annotation, profiling panel (AID 1131); details: fibrinogen-A647 binding fluorescence, higher = more signal;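 note: z-score merges 667 nm fluorescence with per-spot signal-to-noise over triplicate slides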
[5] = molecular target: Follistatin (Homo sapiens) (UniProt P19883); assay: FST protein binding to printed compounds – biochemical, small-molecule microarray, 635/667 nm fluorescence, primary screen (AID 1132); details: 635 nm fluorescence, higher = more signal
[6] = molecular target: Fibroblast growth factor 2 (Homo sapiens) (UniProt P09038); assay: basic fibroblast growth factor binding to printed compounds – biochemical, small-molecule microarray, 635/667 nm fluorescence, primary screen (AID 1133); details: FGF2, fluorescence 635/667, higher = more signal
[7] = JC-1 mitochondrial potential readout, lung cancer cells – cell-based, A549, JC-1 fluorescence, basal, 24 h, 100 nL, profiling panel (AID 1138); details: higher = more signal;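 note: A549 lung adenocarcinoma cells under basal conditions with no added stimulus; test concentration not given here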
Lefty1 = Lefty1 protein binding to printed compounds – biochemical, small-molecule microarray, 635/667 nm fluorescence, primary screen (AID 1139); details: fluorescence 635/667, higher = more signal
[8] = system: wheat germ agglutinin (Triticum aestivum), Alexa647-labelled; assay: Alexa647-WGA lectin binding to printed small molecules – biochemical, small-molecule microarray, 635/667 nm fluorescence, artefact control for SMM control-protein annotation, profiling panel (AID 1140); details: WGA-A647 binding, 635 nm fluorescence, higher = more signal;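 note: score merges 667 nm feature emission with signal to noise over triplicate slides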
[9] = molecular target: Luciferin 4-monooxygenase (Photinus pyralis) (UniProt P08659); assay: inhibition of purified Photinus pyralis luciferase – biochemical, luminescence, purified enzyme, 2006 set, primary screen (AID 1141); details: purified firefly luciferase, SteadyGlo luminescence, 30 min; higher = more signal, called active from +8 up or from −8 down;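 note: cell-free assay with purified firefly luciferase at 100 ng per well in PBS; test concentration not given here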
[10] = system: Wnt5a (protein binding on small-molecule microarray); assay: small molecules binding Wnt5a protein – biophysical, small-molecule microarray, 635/667 nm fluorescence, primary screen (AID 1142); details: 635 nm fluorescence, higher = more signal;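 note: fluorescence read at 667 nm with signal to noise per printed feature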
[11] = ATP-based viability of Huh7 replicon cells – cell-based, CellTiter-Glo luminescence, basal, 48 h, cytotoxicity control for HCV replication inhibitor project, primary screen (AID 1143); details: higher = more signal, called active from +8 up or from −8 down;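 note: Huh7 hepatoma cells carrying a hepatitis C replication reporter with no stimulus; test concentration not given here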
[12] = Pseudomonas biofilm growth suppression – PAO1 strain, BacTiter-Glo luminescence, LB-PBS, primary screen (AID 1144); details: P. aeruginosa PAO1 biofilm, 12 h, higher = more signal
[13] = basal CRE-LacZ reporter activity in PC12 – cell-based, unstimulated, primary screen (AID 1145); details: no forskolin, luminescence, 4.5 h, higher = more signal, called active from +8 up or from −8 down
[14] = forskolin-driven CRE-LacZ activity in PC12 – cell-based, CRE-LacZ reporter, forskolin-stimulated, primary screen (AID 1146); details: luminescence, 4.5 h, higher = more signal, called active from +8 up or from −8 down;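 note: PC12 cells with 6xCRE LacZ reporter stimulated by forskolin 10 µM; beta-galactosidase reporter signal reflecting CREB driven transcription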
[15] = molecular target: Streptavidin (Streptomyces avidinii) (UniProt P22629); assay: compounds binding control protein streptavidin – biophysical, small-molecule microarray, 635/667 nm fluorescence, artefact control for SMM compound annotation, primary screen (AID 1147); details: higher = more signal;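 note: signal reflects streptavidin binding to arrayed compounds as a control protein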
[16] = probe aInhba binding on compound microarray – biochemical, small-molecule microarray, 635/667 nm fluorescence, primary screen (AID 1148); details: higher = more signal;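 note: score merges 667nm spot fluorescence with signal-to-noise for antibody binding to printed compounds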
Torsin-1A (Homo sapiens) [17] = molecular target: Torsin-1A (Homo sapiens) (UniProt O14656); assay: TOR1A wild-type binding on microarray – cell lysate, small-molecule microarray, lysate, 635/667 nm, primary screen (AID 1149); details: COS7 hTOR1A-WT lysate, 635 nm fluorescence, higher = more signal
Torsin-1A (Homo sapiens) [18] = molecular target: Torsin-1A (Homo sapiens) (UniProt O14656); assay: torsin A mutant lysate binding on microarrays – cell lysate, small-molecule microarray, COS7 lysate, 635/667 nm fluorescence, primary screen (AID 1150); details: COS7 hTOR1A mutant lysate, 635 nm fluorescence, higher = more signal;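 note: score pools 667 nm emission and signal to noise measuring lysate protein binding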
[19] = system: Sonic hedgehog protein (Shh); assay: Sonic hedgehog microarray binding compounds – biochemical, small-molecule microarray, 635/667 nm fluorescence, primary screen (AID 1151); details: 635 nm fluorescence, higher = more signal;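 note: Shh protein binding to compounds spotted on small-molecule microarray slides; score combines spot fluorescence intensity with signal-to-noise across triplicate slides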

Chain of Focal adhesion kinase 1 (Homo sapiens) (Q05397 whole entry, looked up): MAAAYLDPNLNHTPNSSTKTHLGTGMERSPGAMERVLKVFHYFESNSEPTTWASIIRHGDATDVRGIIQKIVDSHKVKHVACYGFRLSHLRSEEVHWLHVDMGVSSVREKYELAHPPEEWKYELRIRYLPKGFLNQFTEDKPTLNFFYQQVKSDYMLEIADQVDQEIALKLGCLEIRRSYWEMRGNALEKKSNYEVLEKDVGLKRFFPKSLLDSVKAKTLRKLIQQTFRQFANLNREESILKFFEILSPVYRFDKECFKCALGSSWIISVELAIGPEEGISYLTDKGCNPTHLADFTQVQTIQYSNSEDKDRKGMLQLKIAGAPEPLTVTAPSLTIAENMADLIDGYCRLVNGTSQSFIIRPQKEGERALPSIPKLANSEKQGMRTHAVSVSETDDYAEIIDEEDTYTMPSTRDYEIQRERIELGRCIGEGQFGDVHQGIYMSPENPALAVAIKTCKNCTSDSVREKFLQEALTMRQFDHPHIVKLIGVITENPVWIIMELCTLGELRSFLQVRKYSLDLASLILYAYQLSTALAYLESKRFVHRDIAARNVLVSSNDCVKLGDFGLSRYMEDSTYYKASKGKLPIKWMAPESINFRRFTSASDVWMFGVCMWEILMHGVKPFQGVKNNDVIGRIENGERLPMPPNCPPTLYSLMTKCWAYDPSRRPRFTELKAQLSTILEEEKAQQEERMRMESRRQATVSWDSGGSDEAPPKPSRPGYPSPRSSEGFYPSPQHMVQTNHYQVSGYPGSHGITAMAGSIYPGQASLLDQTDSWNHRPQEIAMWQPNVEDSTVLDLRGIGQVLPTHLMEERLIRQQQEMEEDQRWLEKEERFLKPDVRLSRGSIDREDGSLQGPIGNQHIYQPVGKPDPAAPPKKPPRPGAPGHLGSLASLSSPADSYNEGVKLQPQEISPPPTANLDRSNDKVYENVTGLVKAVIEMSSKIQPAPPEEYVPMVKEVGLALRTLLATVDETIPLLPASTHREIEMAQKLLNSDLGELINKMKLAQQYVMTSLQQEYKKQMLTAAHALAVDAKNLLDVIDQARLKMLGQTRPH
Chain of Luciferin 4-monooxygenase (Photinus pyralis) (P08659 whole entry, looked up): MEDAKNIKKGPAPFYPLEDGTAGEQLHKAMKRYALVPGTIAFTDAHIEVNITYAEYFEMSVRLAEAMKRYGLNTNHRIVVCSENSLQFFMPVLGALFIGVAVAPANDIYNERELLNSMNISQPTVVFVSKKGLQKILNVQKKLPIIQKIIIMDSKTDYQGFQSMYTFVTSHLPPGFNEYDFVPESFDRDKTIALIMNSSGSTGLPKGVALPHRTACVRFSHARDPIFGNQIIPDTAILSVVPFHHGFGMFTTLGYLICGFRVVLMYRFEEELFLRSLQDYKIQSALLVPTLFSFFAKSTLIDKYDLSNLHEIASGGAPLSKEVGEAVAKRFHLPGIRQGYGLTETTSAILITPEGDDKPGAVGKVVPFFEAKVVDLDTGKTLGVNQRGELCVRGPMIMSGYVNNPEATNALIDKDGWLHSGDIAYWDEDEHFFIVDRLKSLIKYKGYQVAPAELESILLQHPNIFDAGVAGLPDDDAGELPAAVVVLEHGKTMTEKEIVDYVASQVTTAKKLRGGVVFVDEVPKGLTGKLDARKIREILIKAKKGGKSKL
Chain of Fibroblast growth factor 2 (Homo sapiens) (P09038 whole entry, looked up): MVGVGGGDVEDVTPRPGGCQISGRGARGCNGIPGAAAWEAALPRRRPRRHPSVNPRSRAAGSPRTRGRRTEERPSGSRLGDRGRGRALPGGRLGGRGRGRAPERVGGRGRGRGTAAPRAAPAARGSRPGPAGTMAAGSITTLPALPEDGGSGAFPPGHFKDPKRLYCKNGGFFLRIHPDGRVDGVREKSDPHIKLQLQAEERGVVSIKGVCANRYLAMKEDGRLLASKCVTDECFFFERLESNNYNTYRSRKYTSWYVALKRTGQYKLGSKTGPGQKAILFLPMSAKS
Chain of Follistatin (Homo sapiens) (P19883 whole entry, looked up): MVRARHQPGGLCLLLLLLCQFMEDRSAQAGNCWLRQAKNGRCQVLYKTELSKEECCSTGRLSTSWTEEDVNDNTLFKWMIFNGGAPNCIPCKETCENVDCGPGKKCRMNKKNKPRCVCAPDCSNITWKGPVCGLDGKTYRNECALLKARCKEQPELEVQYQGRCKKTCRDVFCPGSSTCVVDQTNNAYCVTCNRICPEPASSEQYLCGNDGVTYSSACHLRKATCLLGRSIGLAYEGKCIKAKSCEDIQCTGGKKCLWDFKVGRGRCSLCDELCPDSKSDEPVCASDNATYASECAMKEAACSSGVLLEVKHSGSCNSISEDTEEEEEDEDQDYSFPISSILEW
Chain of Torsin-1A (Homo sapiens) (O14656 whole entry, looked up): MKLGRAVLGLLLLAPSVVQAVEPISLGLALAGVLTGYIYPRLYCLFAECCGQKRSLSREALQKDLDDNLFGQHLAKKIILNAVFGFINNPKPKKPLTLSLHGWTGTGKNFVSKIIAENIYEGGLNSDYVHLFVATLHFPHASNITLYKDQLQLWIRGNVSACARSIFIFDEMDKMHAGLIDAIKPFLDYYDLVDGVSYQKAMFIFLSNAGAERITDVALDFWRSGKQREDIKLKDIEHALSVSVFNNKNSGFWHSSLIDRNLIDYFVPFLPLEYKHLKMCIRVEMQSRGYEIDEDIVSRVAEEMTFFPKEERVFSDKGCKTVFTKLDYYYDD
Chain of Streptavidin (Streptomyces avidinii) (P22629 whole entry, looked up): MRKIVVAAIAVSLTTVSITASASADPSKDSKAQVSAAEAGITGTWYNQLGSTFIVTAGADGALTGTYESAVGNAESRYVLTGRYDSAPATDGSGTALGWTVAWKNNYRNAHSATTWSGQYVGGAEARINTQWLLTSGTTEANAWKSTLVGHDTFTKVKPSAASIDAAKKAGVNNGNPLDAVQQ

## COCC(=C=CC[C@@H](O)c1cccc(OCCO)c1)C[C@@H](O)COCc1ccccc1
[1]
  composite z-score: 0.934
[2]
  composite z-score: 1.09
[3]
  composite z-score: 0.112
[4]
  composite z-score: -0.272
[5]
  composite z-score: 0.941
[6]
  composite z-score: -0.237
[7]
  z-score: 0.806
Lefty1
  composite z-score: -0.058
[8]
  composite z-score: 1.34
[9]
  z-score: -2.33 (inactive)
[10]
  composite z-score: 0.515
[11]
  z-score: -0.825 (inactive)
[12]
  z-score: 0.125 (inactive)
[13]
  z-score: 5.99 (inactive)
[14]
  z-score: -0.352 (inactive)
[15]
  composite z-score: 0.709
[16]
  composite z-score: 0.825
Torsin-1A (Homo sapiens) [17]
  composite z-score: 1.58
Torsin-1A (Homo sapiens) [18]
  composite z-score: 2.28
[19]
  composite z-score: 0.436

## COC(=O)[C@@]1(CCS(=O)(=O)c2ccccc2)N=C(c2ccc(OCCCO)cc2)O[C@H]1c1ccccc1N=[N+]=[N-]
[1]
  composite z-score: 1.65
[2]
  composite z-score: 1.21
[3]
  composite z-score: 0.621
[4]
  composite z-score: 0.757
[5]
  composite z-score: 0.993
[6]
  composite z-score: 0.89
[7]
  z-score: 0.797
Lefty1
  composite z-score: 0.162
[8]
  composite z-score: 0.647
[9]
  z-score: -1.93 (inactive)
[10]
  composite z-score: 0.0174
[11]
  z-score: -3.08 (inactive)
[12]
  z-score: -0.16 (inactive)
[13]
  z-score: 0.377 (inactive)
[14]
  z-score: -0.112 (inactive)
[15]
  composite z-score: 0.586
[16]
  composite z-score: 0.0519
Torsin-1A (Homo sapiens) [17]
  composite z-score: 1.83
Torsin-1A (Homo sapiens) [18]
  composite z-score: 1.04
[19]
  composite z-score: 1.2

## C=CCC(OC(C)=O)[C@@H]1[C@@H](N(Cc2ccc(-c3cccc(C(F)(F)F)c3)o2)C(=O)Cc2ccc(OC)cc2)c2cc(OCCCO)ccc2N1C(=O)c1ccc2ccccc2n1 (stereo not given in full)
[1]
  composite z-score: 0.292
[2]
  composite z-score: -1.64
[3]
  composite z-score: -0.236
[4]
  composite z-score: -0.665
[5]
  composite z-score: 0.767
[6]
  composite z-score: -0.149
[7]
  z-score: -0.448
Lefty1
  composite z-score: 0.0089
[8]
  composite z-score: 0.113
[9]
  z-score: 0.471 (inactive)
[10]
  composite z-score: -0.162
[11]
  z-score: -1.45 (inactive)
[12]
  z-score: 0.6 (inactive)
[13]
  z-score: 0.339 (inactive)
[14]
  z-score: 0.792 (inactive)
[15]
  composite z-score: -0.356
[16]
  composite z-score: 0.0517
Torsin-1A (Homo sapiens) [17]
  composite z-score: 0.0833
Torsin-1A (Homo sapiens) [18]
  composite z-score: -0.475
[19]
  composite z-score: 0.38

## CCCCC(O)C1C=CC2C(=O)NC(=O)C2N1Nc1ccccn1 (stereo not given)
[1]
  composite z-score: 1.12
[2]
  composite z-score: 0.0748
[3]
  composite z-score: 0.205
[4]
  composite z-score: -0.796
[5]
  composite z-score: -0.117
[6]
  composite z-score: 0.256
[7]
  z-score: -0.0561
Lefty1
  composite z-score: -0.0094
[8]
  composite z-score: 0.135
[9]
  z-score: -0.407 (inactive)
[10]
  composite z-score: -0.0034
[11]
  z-score: 0.294 (inactive)
[12]
  z-score: -0.314 (inactive)
[13]
  z-score: -0.133 (inactive)
[14]
  z-score: 0.438 (inactive)
[15]
  composite z-score: 0.0033
[16]
  composite z-score: 0.0225
Torsin-1A (Homo sapiens) [17]
  composite z-score: 0.477
Torsin-1A (Homo sapiens) [18]
  composite z-score: 0.203
[19]
  composite z-score: -0.432

## COC(=O)[C@@]1(Cc2ccc(OC)cc2)[C@H]2c3cc(C(=O)N4CCCC4)n(CCc4ccc(OC)c(Br)c4)c3C[C@H]2CN1C(=O)c1ccccc1
[1]
  composite z-score: 1.66
[2]
  composite z-score: 1.16
[3]
  composite z-score: 0.946
[4]
  composite z-score: 0.406
[5]
  composite z-score: -0.533
[6]
  composite z-score: -0.381
[7]
  z-score: 0.914
Lefty1
  composite z-score: -1.13
[8]
  composite z-score: 0.345
[9]
  z-score: 0.626 (inactive)
[10]
  composite z-score: -0.0726
[11]
  z-score: -0.0564 (inactive)
[12]
  z-score: 0.24 (inactive)
[13]
  z-score: 0.387 (inactive)
[14]
  z-score: 0.132 (inactive)
[15]
  composite z-score: 0.0687
[16]
  composite z-score: 0.195
Torsin-1A (Homo sapiens) [17]
  composite z-score: 0.373
Torsin-1A (Homo sapiens) [18]
  composite z-score: 0.57
[19]
  composite z-score: -0.908
